Assay results reported in PubChem BioAssay (NCATS).
Inconclusive results are not listed. Active and inactive are the calls of the source. Calls come from the whole dose curve; as a rule, active = well fitted curve in the direction sought with a large enough effect; inconclusive = small, poorly fitted or top-dose-only effect, or another doubt; inactive = no such curve, though single readings can be large; an effect the other way counts as inactive or inconclusive.
% is set by controls: 0 for no effect and ±100 for the full control effect; potency is the fitted concentration of half-maximal effect.
Note: nearly all actives have a fitted effect of over 65% in size.

Assay: qHTS of pediatric cancer cell lines to identify multiple opportunities for drug repurposing: Confirmatory screen for LAN-5 cells (AID 1347113)
Settings: LAN-5 neuroblastoma cell viability; series mostly up to 45.9 µM; activity change, negative = cytotoxicity: at the top concentration
Procedure, shortened: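 Cells (500-1,000/well) rested 5 h, then received compounds for 48 h; metabolically active cells were measured by CellTiter-Glo luminescence. Final concentrations spanned up to 46 µM (MIPE, 11-point) or 0.59 nM-46 µM (NPC, 8-point) in primary screens, 11-point in follow-ups.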
In the case of `Cc1ccc(C(N)=O)cc1Nc1nccc(-c2cn(C(C)C)c3cnccc23)n1`, the Potency is reported as 8.51 µM (active).
With `NCC(=O)Nc1ccc(-n2nc(C(F)(F)F)cc2-c2ccc3c(ccc4ccccc43)c2)cc1` the Potency was 2.93 µM (active).
With `CC(C)c1cnn2c(NCc3ccccc3)cc(N[C@@H](CO)[C@H](O)CO)nc12` the Potency was 0.293 µM (active).
With `CC(C)c1cc(C(=O)N2Cc3ccc(CN4CCN(C)CC4)cc3C2)c(O)cc1O` the Potency was 0.465 µM (active).
In the case of `CN(C)CCCN=c1c2ccccc2n(C)c2[nH]c(=O)n(C)c(=O)c12`, the Potency is reported as 23.3 µM (active).
For `O=C(Cc1ccc(-c2ccc(OCCN3CCOCC3)cc2)cn1)NCc1ccccc1`, the Potency was 0.147 µM (active).
For `Cc1cnc(-c2cnc(NCCNc3ccc(C#N)cn3)nc2-c2ccc(Cl)cc2Cl)[nH]1`, the “outcome” value was “inactive”.
With `CS(=O)(=O)N1CCN(Cc2cc3nc(-c4cccc5[nH]ncc45)nc(N4CCOCC4)c3s2)CC1` the Potency was 1.91 µM (active).
In the case of `CC[C@@H]1C(=O)N(C)c2cnc(Nc3ccc(C(=O)NC4CCN(C)CC4)cc3OC)nc2N1C1CCCC1`, the Potency is reported as 5.22 µM (active).
In the case of `Cc1nc2cnc3ccc(C#Cc4cccnc4)cc3c2n1-c1ccc(C(C)(C)C#N)cc1`, the Potency is reported as 3.02 µM (active).
For `CC(C)(C)NC(=O)[C@H]1CN(Cc2cccnc2)CCN1C[C@@H](O)C[C@@H](Cc1ccccc1)C(=O)N[C@H]1c2ccccc2C[C@H]1O`, the “activity change, negative = cytotoxicity” value was -9.55% (inactive).
In the case of `CCN1CCN(Cc2ccc(-c3cc4c(N[C@H](C)c5ccccc5)ncnc4[nH]3)cc2)CC1`, the Potency is reported as 9.55 µM (active).
With `CCOc1cc2ncc(C#N)c(Nc3ccc(F)c(Cl)c3)c2cc1NC(=O)C=CCN(C)C` the “activity change, negative = cytotoxicity” value was -18.9% (inactive).
In the case of `COc1cccc(-c2ccc(NC(=O)C3=C(C(=O)O)CCC3)c(F)c2)c1`, the “activity change, negative = cytotoxicity” value is reported as -10.1% (inactive).
For `CC(=O)Nc1nc(C)c(-c2ccc(Cl)c(S(=O)(=O)NCCO)c2)s1`, the Potency was 6.57 µM (active).
In the case of `Cn1c(=O)n(-c2ccc(C(C)(C)C#N)cc2)c2c3cc(-c4cnc5ccccc5c4)ccc3ncc21`, the Potency is reported as 2.08 µM (active).
In the case of `COc1ccc(C=Cc2cc(OC)c(OC)c(OC)c2)cc1O`, the Potency is reported as 0.0522 µM (active).
In the case of `Cc1cc(Nc2ncnc3ccc(-c4ccc(CNCCS(C)(=O)=O)o4)cc23)ccc1Oc1ccn2ncnc2c1`, the Potency is reported as 20.8 µM (active).
In the case of `Cc1c(CN2CCN(S(C)(=O)=O)CC2)sc2c(N3CCOCC3)nc(-c3cnc(N)nc3)nc12`, the Potency is reported as 1.31 µM (active).
With `Cc1cnc(Nc2ccc(F)cc2Cl)nc1-c1c[nH]c(C(=O)N[C@H](CO)c2cccc(Cl)c2)c1` the “activity change, negative = cytotoxicity” value was -96.7% (inactive).
For `CN(c1ncccc1CNc1nc(Nc2ccc3c(c2)CC(=O)N3)ncc1C(F)(F)F)S(C)(=O)=O`, the Potency was 4.65 µM (active).
In the case of `CCNC(=O)Nc1ccc2ncc(Nc3ccc(C)cc3)nc2n1`, the “activity change, negative = cytotoxicity” value is reported as 7.25% (inactive).

Assay: qHTS of pediatric cancer cell lines to identify multiple opportunities for drug repurposing: Confirmatory screen for DAOY cells (AID 1347114)
Settings: DAOY medulloblastoma cells viability, cytotoxicity qHTS; series mostly up to 45.9 µM; activity change, negative = cytotoxic: at the top concentration
Procedure, shortened: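 Viability measured as metabolically active cells via CellTiter-Glo luminescence following 48 hours of compound exposure, 11-point dilutions in confirmatory testing. 500-1,000 cells/well plated 5 hours before dosing; controls were DMSO and 2.3 µM bortezomib.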
For `Cc1ccc(C(N)=O)cc1Nc1nccc(-c2cn(C(C)C)c3cnccc23)n1`, the Potency was 13.5 µM (active).
In the case of `Nc1ccccc1NC(=O)c1ccc(CNc2nccc(-c3cccnc3)n2)cc1`, the Potency is reported as 2.93 µM (active).
In the case of `CC(C)c1cnn2c(NCc3ccccc3)cc(N[C@@H](CO)[C@H](O)CO)nc12`, the Potency is reported as 0.827 µM (active).
With `CN(C)CCCN=c1c2ccccc2n(C)c2[nH]c(=O)n(C)c(=O)c12` the “activity change, negative = cytotoxic” value was 14.9% (inactive).
For `O=C(Cc1ccc(-c2ccc(OCCN3CCOCC3)cc2)cn1)NCc1ccccc1`, the Potency was 0.117 µM (active).
With `Cc1cnc(-c2cnc(NCCNc3ccc(C#N)cn3)nc2-c2ccc(Cl)cc2Cl)[nH]1` the Potency was 16.5 µM (active).
In the case of `Cc1ccc2nc(NC(=O)CSc3nc4c(c(=O)n3-c3ccccc3)SCC4)sc2c1`, the Potency is reported as 7.37 µM (active).
In the case of `Cc1cc(C(=O)N2CCN(c3cccc(Cl)c3)CC2)n(-c2ccccc2)n1`, the Potency is reported as 0.928 µM (active).
With `O=C(NC1CCNCC1)c1[nH]ncc1NC(=O)c1c(Cl)cccc1Cl` the Potency was 1.17 µM (active).
In the case of `Cc1nc2cnc3ccc(C#Cc4cccnc4)cc3c2n1-c1ccc(C(C)(C)C#N)cc1`, the Potency is reported as 13.5 µM (active).
For `Cc1nc(Nc2n[nH]c3c2CN(C(=O)N[C@H](CN(C)C)c2ccccc2)C3(C)C)c2sccc2n1`, the “activity change, negative = cytotoxic” value was -9.7% (inactive).
In the case of `Cc1c(NC(=O)OC[C@@H]2COCCN2)cn2ncnc(Nc3ccc4c(cnn4Cc4cccc(F)c4)c3)c12`, the Potency is reported as 20.8 µM (active).
In the case of `CCN1CCN(Cc2ccc(-c3cc4c(N[C@H](C)c5ccccc5)ncnc4[nH]3)cc2)CC1`, the Potency is reported as 8.51 µM (active).
With `CC1(C)O[C@@H]2C[C@@H]3[C@H]4C[C@@H](F)C5=CC(=O)C=C[C@]5(C)[C@@]4(F)[C@@H](O)C[C@]3(C)[C@]2(C(=O)CO)O1` the Potency was 0.737 µM (active).
With `CN[C@H]1CCc2cc(OC)c(OC)c(OC)c2-c2ccc(OC)c(=O)cc21` the Potency was 0.0465 µM (active).
With `C=CCn1c(=O)c2cnc(Nc3ccc(N4CCN(C)CC4)cc3)nc2n1-c1cccc(C(C)(C)O)n1` the Potency was 1.85 µM (active).
With `COc1cccc(-c2ccc(NC(=O)C3=C(C(=O)O)CCC3)c(F)c2)c1` the “activity change, negative = cytotoxic” value was -8.45% (inactive).
With `C=C1C(=CC=C2CCC[C@]3(C)[C@@H]([C@H](C)C=C[C@H](C)C(C)C)CC[C@@H]23)C[C@@H](O)C[C@@H]1O` the Potency was 20.8 µM (active).
For `CCC1=C[C@@H]2CN(C1)Cc1c([nH]c3ccccc13)[C@@](C(=O)OC)(c1cc3c(cc1OC)N(C)[C@@H]1[C@@](O)(C(=O)OC)[C@H](OC(C)=O)[C@]4(CC)C=CCN5CC[C@]31[C@@H]54)C2`, the Potency was 0.657 µM (active).
In the case of `COc1ccc(C=Cc2cc(OC)c(OC)c(OC)c2)cc1O`, the Potency is reported as 0.0737 µM (active).
With `Cc1cnc(Nc2ccc(F)cc2Cl)nc1-c1c[nH]c(C(=O)N[C@H](CO)c2cccc(Cl)c2)c1` the Potency was 23.3 µM (active).
For `CN(c1ncccc1CNc1nc(Nc2ccc3c(c2)CC(=O)N3)ncc1C(F)(F)F)S(C)(=O)=O`, the Potency was 6.57 µM (active).
For `COc1cc2c(NC3CCN(C(C)C)CC3)nc(C3CCCCC3)nc2cc1OCCCN1CCCC1`, the Potency was 9.27 µM (active).
In the case of `CCNC(=O)Nc1ccc2ncc(Nc3ccc(C)cc3)nc2n1`, the “activity change, negative = cytotoxic” value is reported as -2.58% (inactive).
